Laboratory results reported in publication PMC5540273 (PLoS ONE, 2017).

How the values were obtained:
Conditions in all cases: concentration: 1 μM,replicates: in singlicate; n = 1
[1] = system: T1, ERK1
T1 construct: gene MAPK3

[2] = system: T2, ERK2
T2 construct: gene MAPK1

[3] = system: T3, ERK3
T3 construct: gene MAPK6

[4] = system: T4, ERK4
T4 construct: gene MAPK4

[5] = system: T5, ERK5
T5 construct: gene MAPK7

[6] = system: T6, ERK8
T6 construct: gene MAPK15

[7] = system: ERN1
[8] = system: T7, FAK
T7 construct: gene PTK2

[9] = system: FER
[10] = system: FES
[11] = system: FGFR1
[12] = system: FGFR2
[13] = system: FGFR3
[14] = system: FGFR4
[15] = system: FGR
[16] = system: FLT1
[17] = system: FLT3-autoinhibited
[18] = system: FLT3
[19] = system: FLT4
[20] = system: FRK
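Note: KINOMEscan kinase panel screen.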

SMILES | %Inh [1] | %Inh [2] | %Inh [3] | %Inh [4] | %Inh [5] | %Inh [6] | %Inh [7] | %Inh [8] | %Inh [9] | %Inh [10] | %Inh [11] | %Inh [12] | %Inh [13] | %Inh [14] | %Inh [15] | %Inh [16] | %Inh [17] | %Inh [18] | %Inh [19] | %Inh [20]
N#Cc1cccc(C(=O)NC2CCN(c3ccnc(Nc4ccc(F)cc4)n3)C2)c1 (stereo not shown) [GSK1379708] | 0% | 10% | 9% | 0% | 0% | 0% | 0% | 0% | 30% | 2% | 7% | 0% | 0% | 1% | 18% | 20% | 0% | 0% | 20% | 6%
COc1cc2nccc(Nc3ccc(Oc4ccccc4)cc3)c2cc1OC.Cl [GI261656] | 0% | 0% | 17% | 0% | 0% | 0% | 29% | 0% | 33% | 0% | 0% | 0% | 1% | 0% | 95.5% | 20% | 0% | 69% | 50% | 66%
Cn1ccc2ncnc(Oc3ccc(NC(=O)Nc4cc(C(C)(C)C)on4)c(Cl)c3)c21 | 9% | 5% | 8% | 9% | 6% | 65% | 49% | 0% | 0% | 25% | – | 72% | 23% | 73% | 32% | 97.6% | 15% | 99.9% | 99.8% | 96.3%
Cc1ccn2nc(-c3ccc(F)cc3)c(-c3ccncc3)c2c1.Cl [GW457859] | 0% | 0% | 1% | 15% | 8% | 0% | 0% | 0% | 2% | 0% | 0% | 85% | 4% | 0% | 0% | 15% | 14% | 0% | 0% | 0%
O=C(NOCC1CC1)c1cc(Br)c(F)c(F)c1Nc1ccc(I)cc1Cl | 0% | 0% | 0% | 0% | 0% | 8% | 0% | 0% | 11% | 0% | 0% | 1% | 0% | 0% | 0% | 0% | 0% | 0% | 0% | 0%
Cn1ccc2ncnc(Oc3ccc(NC(=O)Nc4cccc(C(F)(F)F)c4)c(F)c3)c21 | 0% | 19% | 0% | 14% | 11% | 74% | 0% | 34% | 28% | 0% | 0% | 14% | 5% | 3% | 3% | 98.9% | 38% | 98% | 99.9% | 85%
CN(c1cccc(CNc2nc(Nc3ccc4c(c3)CC(=O)N4)ncc2C(F)(F)F)c1)S(C)(=O)=O | 3% | 41% | 0% | 0% | 18% | 79% | 11% | – | 65% | 62% | 26% | 31% | 11% | 0% | 25% | 35% | 39% | 98.7% | 38% | 0%
O=C(Nc1ccc(Oc2ccc3nc(NC(=O)C4CC4)cn3n2)c(F)c1)c1cccn(-c2ccccc2)c1=O | 0% | 10% | 0% | 5% | 21% | 9% | 0% | 13% | 37% | 13% | 0% | 9% | 11% | 6% | 73% | 98.3% | 43% | 98.2% | 99.4% | 45%
Cl.Nc1n[nH]c2cc(-c3ccccn3)ccc12 [GSK2189892] | 0% | 0% | 0% | 31% | 0% | 0% | 0% | 0% | 13% | 0% | 0% | 15% | 0% | 0% | 10% | 19% | 0% | 0% | 0% | 1%
Cc1ccc(C(=O)Nc2ccc(Oc3ccc4nc(NC(=O)C5CC5)cn4c3)c(F)c2)c(=O)n1-c1ccccc1 | 0% | 0% | 0% | 0% | 0% | 34% | 0% | 3% | 75% | 48% | 0% | 23% | 11% | 1% | 91% | 67% | 62% | 98.5% | 100% | 64%
CN1CCN(CCCNc2nccc(-c3c(-c4ccc(F)cc4)nn4cc(C(N)=O)ccc34)n2)CC1 [GW622475] | 0% | 2% | 5% | 36% | 0% | 0% | 35% | 0% | 26% | 0% | 28% | 0% | 8% | 0% | 0% | 54% | 1% | 10% | 28% | 0%
Cn1ccc2ncnc(Oc3ccc(NC(=O)Nc4ccnc(C(F)(F)F)c4)c(Cl)c3)c21 | 0% | 0% | 0% | 0% | 0% | 0% | 11% | 0% | 0% | 10% | – | 5% | 0% | 0% | 2% | 94.5% | 0% | 64% | 97.4% | 2%
O=C1NCCc2[nH]c(-c3ccncc3)cc21 | 13% | 28% | 0% | 0% | 0% | 93.1% | 8% | 0% | 4% | 30% | 0% | 4% | 10% | 0% | 20% | 6% | 12% | 0% | 0% | 0%
CN(c1ccccc1CNc1nc(Nc2ccc3c(c2)CC(=O)N3)ncc1C(F)(F)F)S(C)(=O)=O | 68% | 82% | 0% | 5% | 24% | 95.8% | 0% | – | 82% | 70% | 68% | 64% | 47% | 11% | 37% | 53% | 19% | 99.5% | 85% | 54%
CC(C)c1nc(-c2cccc(NS(=O)(=O)c3ccccc3)c2)c(-c2ccnc(Nc3ccc4c(c3)CN(C)CC4)n2)s1 [GSK1649598] | 0% | 0% | 0% | 43% | 11% | 0% | 63% | 0% | 23% | 0% | 68% | 6% | 35% | 0% | 97.4% | 98.2% | 40% | 90.3% | 99.6% | 98.2%
CNC(=O)c1ccccc1Nc1nc(Nc2cccc(CS(C)(=O)=O)c2)ncc1C.O=CO [GSK1520489] | 46% | 60% | 35% | 35% | 0% | 80% | 58% | 99.9% | 96% | 38% | 99.9% | 99.3% | 99.8% | 94.6% | 99.2% | 98.2% | 89% | 99.1% | 100% | 98.2%
COc1cc(Nc2nccc(N3CCC(NC(=O)c4cccc(C#N)c4)C3)n2)cc(OC)c1OC (stereo not shown) [GSK1379751] | 0% | 0% | 3% | 0% | 0% | 0% | 0% | 0% | 0% | 0% | 0% | 0% | 5% | 7% | 37% | 0% | 0% | 44% | 11% | 0%
CCn1c(-c2nonc2N)nc2cncc(CNC3CCNCC3)c21.Cl [SB-747651] | 0% | 0% | 6% | 0% | 0% | 16% | 2% | 0% | 2% | 0% | 0% | 0% | 5% | 6% | 1% | 8% | 3% | 0% | 10% | 0%
Cn1cc(-c2cccc3c(N)c(C(N)=O)nnc23)cn1 | 5% | 27% | 0% | 0% | 0% | 0% | 33% | 21% | 8% | 8% | 25% | 2% | 12% | 9% | 9% | 0% | 30% | 27% | 15% | 2%
